# Measurements as given in PubChem BioAssay (NCATS).
# Values without a mark were called inactive. Inconclusive results are not listed. Entries that show only a call come without a potency. The source made the active and inactive calls. Unless noted, calls follow the shape of the dose curve; as a rule, active = well fitted curve in the direction sought with a large enough effect; inconclusive = small, poorly fitted or top-dose-only effect, or another doubt; inactive = no such curve, though single readings can be large; an effect the other way counts as inactive or inconclusive.
# How the values were obtained:
# [1] = target: 3',5'-cyclic-AMP phosphodiesterase 4B (Homo sapiens) (UniProt Q07343); test: qHTS Assay for Inhibitors of PDE-IV (AID 607; active = well fitted activation curve with a large enough effect in the main read-out, with a control signal flat, not every such curve was filed as active)
# Sequence of 3',5'-cyclic-AMP phosphodiesterase 4B (Homo sapiens) (Q07343 whole entry, looked up): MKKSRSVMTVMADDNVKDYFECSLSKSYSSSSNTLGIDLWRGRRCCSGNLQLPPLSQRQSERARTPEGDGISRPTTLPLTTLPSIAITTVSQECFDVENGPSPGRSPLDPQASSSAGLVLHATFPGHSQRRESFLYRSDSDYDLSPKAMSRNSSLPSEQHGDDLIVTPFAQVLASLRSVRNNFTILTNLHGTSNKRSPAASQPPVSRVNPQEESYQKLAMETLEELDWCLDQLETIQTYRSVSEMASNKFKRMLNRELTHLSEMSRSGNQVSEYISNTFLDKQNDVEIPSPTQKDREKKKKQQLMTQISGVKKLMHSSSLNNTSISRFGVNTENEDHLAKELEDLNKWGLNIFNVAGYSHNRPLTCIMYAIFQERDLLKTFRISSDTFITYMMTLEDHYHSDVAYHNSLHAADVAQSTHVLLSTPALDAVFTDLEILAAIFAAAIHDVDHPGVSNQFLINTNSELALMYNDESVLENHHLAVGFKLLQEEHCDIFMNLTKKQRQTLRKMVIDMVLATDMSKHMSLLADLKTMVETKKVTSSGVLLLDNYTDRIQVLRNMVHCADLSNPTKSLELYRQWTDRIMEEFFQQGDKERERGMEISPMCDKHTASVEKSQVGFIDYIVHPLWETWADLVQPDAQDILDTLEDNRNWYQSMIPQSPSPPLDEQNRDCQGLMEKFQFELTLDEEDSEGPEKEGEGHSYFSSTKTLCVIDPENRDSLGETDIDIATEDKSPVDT
# Summary of the method: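 The readout is membrane depolarisation from a cAMP-sensing CNG channel, detected with a potential dye at ex 535/em 590. Cells were HEK293-derived (endogenous PDE-IV) at 1000 cells/well, titrated up to 22.9 uM final.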
# [2] = target: Cytochrome P450 3A4 (Homo sapiens) (UniProt P08684); test: qHTS Assay for Inhibitors and Substrates of Cytochrome P450 3A4 (AID 884); also: nearly all actives have a fitted effect of over 50% in size; also: potency is read from the fitted curve at half-maximal effect
# Sequence of Cytochrome P450 3A4 (Homo sapiens) (P08684 whole entry, looked up): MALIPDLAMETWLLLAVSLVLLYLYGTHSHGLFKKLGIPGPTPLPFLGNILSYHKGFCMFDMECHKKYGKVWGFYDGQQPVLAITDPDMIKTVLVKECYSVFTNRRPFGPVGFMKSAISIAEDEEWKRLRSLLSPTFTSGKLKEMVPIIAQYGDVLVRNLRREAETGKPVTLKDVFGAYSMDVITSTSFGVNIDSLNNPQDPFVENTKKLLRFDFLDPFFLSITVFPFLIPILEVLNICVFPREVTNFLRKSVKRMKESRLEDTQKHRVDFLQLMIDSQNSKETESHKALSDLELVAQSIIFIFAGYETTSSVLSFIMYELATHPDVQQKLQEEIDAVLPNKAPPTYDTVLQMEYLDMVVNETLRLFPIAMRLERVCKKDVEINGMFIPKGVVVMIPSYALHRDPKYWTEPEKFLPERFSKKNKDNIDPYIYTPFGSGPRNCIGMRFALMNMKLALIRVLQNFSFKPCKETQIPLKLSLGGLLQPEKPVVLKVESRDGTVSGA
# Summary of the method: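 Luminescent readout of luciferin produced by CYP3A4 (20 nM) dealkylation of Luciferin-PPXE, 25 uM (its KM). NADPH-driven reaction ran 60 min at RT after 10 min compound preincubation; data scaled to 57 uM ketoconazole as 100% inhibition.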
# [3] = target: Guanine nucleotide-binding protein G(i) subunit alpha-1 (Homo sapiens) (UniProt P63096); test: qHTS Assay for Inhibitors of RGS12 GoLoco Motif Activity (Green Fluorophore) (AID 879);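 also: negative values mean loss of peptide binding seen as reduced polarization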
# Sequence of Guanine nucleotide-binding protein G(i) subunit alpha-1 (Homo sapiens) (P63096 whole entry, looked up): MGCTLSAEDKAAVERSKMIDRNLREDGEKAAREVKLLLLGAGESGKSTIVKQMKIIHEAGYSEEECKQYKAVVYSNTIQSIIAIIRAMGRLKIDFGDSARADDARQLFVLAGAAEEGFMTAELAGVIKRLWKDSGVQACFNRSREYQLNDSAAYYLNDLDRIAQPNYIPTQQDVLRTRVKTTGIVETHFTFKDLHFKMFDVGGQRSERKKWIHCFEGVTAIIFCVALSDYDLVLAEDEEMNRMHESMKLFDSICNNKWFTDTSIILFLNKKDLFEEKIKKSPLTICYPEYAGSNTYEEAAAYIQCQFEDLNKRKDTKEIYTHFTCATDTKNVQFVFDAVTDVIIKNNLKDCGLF
# Summary of the method: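 A drop in FITC polarization marked displacement of the FITC-tagged RGS12 GoLoco peptide (10 nM) from Gαi1 (50 nM). Compounds were incubated 10 min at room temperature in Tris pH 7.5 buffer containing 150 mM NaCl, 0.1 mM GDP and 0.05% NP40; unlabeled peptide titration served as control.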
# [4] = target: Cytochrome P450 2C9 (Homo sapiens) (UniProt P11712); test: qHTS Assay for Inhibitors and Substrates of Cytochrome P450 2C9 (AID 883); also: nearly all actives have a fitted effect of over 60% in size
# Sequence of Cytochrome P450 2C9 (Homo sapiens) (P11712 whole entry, looked up): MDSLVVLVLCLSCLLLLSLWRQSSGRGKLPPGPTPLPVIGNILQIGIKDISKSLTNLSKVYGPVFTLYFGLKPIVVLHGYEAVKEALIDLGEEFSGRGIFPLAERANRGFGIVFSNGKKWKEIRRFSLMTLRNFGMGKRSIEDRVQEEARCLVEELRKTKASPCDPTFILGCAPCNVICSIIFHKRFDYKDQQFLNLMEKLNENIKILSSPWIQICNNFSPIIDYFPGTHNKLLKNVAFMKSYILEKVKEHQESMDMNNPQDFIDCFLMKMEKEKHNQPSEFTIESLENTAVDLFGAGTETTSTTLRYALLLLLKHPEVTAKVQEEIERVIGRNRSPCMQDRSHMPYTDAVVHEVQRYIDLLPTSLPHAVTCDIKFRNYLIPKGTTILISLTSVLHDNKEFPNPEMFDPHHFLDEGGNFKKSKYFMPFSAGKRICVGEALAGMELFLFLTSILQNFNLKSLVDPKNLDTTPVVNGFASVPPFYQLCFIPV
# Summary of the method: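 10nM CYP2C9 + 100uM Luciferin-H (=KM), 25mM KPO4; cpd 10 min 37C; NADPH regen, 60 min 37C; stop/detect with P450 Glo-Buffer 20 min; luminescence. Norm. to 57uM sulphaphenazole as full inhibition.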
# [5] = qHTS Assay for Identification of Small Molecule Antagonists for NFkB Signaling Pathway (AID 895; active = well fitted inhibition curve with a large enough effect in the signal ratio, with a control signal flat, not every such curve was filed as active; the % refers to the signal ratio)
# Summary of the method: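 ME-180 NFkB-bla cells (beta-lactamase under NFkB response element), plated overnight, treated with compound then 10 pM TNF alpha (about EC50) for 5 hrs at 37 C. LiveBLAzer FRET read at 460/530 nm emission, 405 nm excitation.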
# [6] = Cellular Toxicity (caspase-3) HepG2 (AID 654);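 also: cells exposed to compound for 16 hours before reading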
# Summary of the method: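 Caspase 3/7 activation is measured as a luminescence increase (aminoluciferin substrate) after 16 h compound exposure of human hepatocarcinoma HepG2 cells. AC50 values are Hill fits, scaled between DMSO baseline and 100 uM tamoxifen stimulation.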
# [7] = Cellular Toxicity (caspase-3) Jurkat (AID 655);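 also: cells exposed to compound for 16 h at 37 °C before reading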
# Summary of the method: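 qHTS in human Jurkat T-cell leukemia line: 16 hr compound treatment at 37 °C, caspase-3/7 activity measured by Caspase-Glo luminescence. AC50 derived from Hill equation.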
# [8] = Cellular Toxicity (caspase-3) HUV-EC-C (AID 656)
# Summary of the method: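 Concentration-dependent caspase 3/7 induction was assessed in HUV-EC-C cells exposed for 16 hours. Data scaled between DMSO and tamoxifen (100 uM) controls.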
# [9] = Cellular Toxicity (caspase-3) SHSY5Y (AID 657);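 also: cells exposed to compound for 16 hours at 37 °C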
# Summary of the method: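 Readout: caspase-cleaved peptide-aminoluciferin substrate driving luciferase light in SH-SY5Y neuroblastoma cells after 16 h treatment. Response normalized to DMSO and 10 uM staurosporine controls.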
# [10] = Cellular Toxicity (caspase-3) BJ (AID 658)
# Summary of the method: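 qHTS, BJ fibroblasts, 1000 cells/well; 5 hr preincubation, 16 hr compound, 37 °C; Caspase-Glo 3/7 reagent, 1 hr RT; luminescence. DMSO = 0%, 10 uM staurosporine = 100%. Hill-equation AC50.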
# [11] = Cellular Toxicity (caspase-3) Mesangial (AID 660); settings: Potency: caspase-3 activation;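 also: combined caspase 3 and 7 activity read by Caspase-Glo luminescence; cells exposed to compound for 16 h before the caspase read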
# Summary of the method: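 Caspase 3/7 activation measured by Caspase-Glo 3/7 luminescence (20 min, room temperature) following 16 h exposure of mesangial cells (1000/well); AC50 from Hill-equation fit, normalized to DMSO and 100 uM tamoxifen.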
# [12] = Cellular Toxicity (caspase-3) SK-N-SH (AID 661)
# Summary of the method: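 Caspase 3/7 activation was read by luminogenic substrate cleavage after 16 hour treatment of SK-N-SH cells. Signal was scaled between DMSO and 10 uM staurosporine, and concentration-response data were fitted with the Hill equation for AC50.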
# [13] = Cellular Toxicity (caspase-3) H-4-II-E (AID 663); settings: H-4-II-E rat hepatoma, scaled: DMSO 0%, 100 µM tamoxifen 100%; at 92.2 µM (top of the series);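 also: cells exposed to compound for 16 hr before readout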
# Summary of the method: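 H-4-II-E rat hepatoma, 1500 cells/well, 5 hr settle at 37 °C; compound 16 hr, 37 °C, complete medium; Caspase-Glo 3/7, 20 min RT; luminescence. DMSO = 0%, 100 uM tamoxifen = 100%; Hill-equation AC50.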
# [14] = Cellular Toxicity (caspase-3) Hek293 (AID 664); settings: HEK293 caspase-3 activation, DMSO = 0%, 100 µM tamoxifen = 100%; at 92.2 µM (top of the series);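 also: cells exposed to compound for 16 h at 37 °C before readout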
# Summary of the method: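 Concentration-response qHTS: caspase 3/7 activation measured by luminescent aminoluciferin substrate cleavage after 16 h compound exposure of Hek 293 cells. AC50 from Hill equation, with DMSO as basal and 100 uM tamoxifen as 100%.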
# [15] = Cellular Toxicity (caspase-3) N2a (AID 665); settings: Potency: caspase-3 activation;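 also: compound exposure lasted 16 h at 37 °C before readout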
# Summary of the method: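 Caspase-3/7 activation measured as luminescence from Caspase-Glo reagent (1 h, room temperature) after 16 h compound exposure of mouse N2a cells. AC50 values from Hill-equation concentration-response, scaled between DMSO and 10 uM staurosporine.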
# [16] = Cellular Toxicity (caspase-3) NIH 3T3 (AID 666)
# Summary of the method: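 Caspase-Glo 3/7 luminescence reported caspase activation in 1000 NIH 3T3 cells/well after 16 h compound exposure at 37 C. DMSO set basal and 100 uM tamoxifen set 100% stimulation; concentration-response modeled with the Hill equation for AC50.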
# [17] = Cellular Toxicity (caspase-3) Renal Proximal Tubule (AID 667); settings: Potency: caspase-3 activation;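 also: cells exposed to compound for 16 hours at 37 °C before detection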
# Summary of the method: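 Caspase-Glo 3/7 read-out, rat primary kidney proximal tubule cells. Compound exposure 16 h, 37 °C; detection after 1 h at RT. Activity scaled to DMSO and 10 uM staurosporine.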
# [18] = target: Cytochrome P450 3A4 (Homo sapiens) (UniProt P08684); test: qHTS Assay for Activators of Cytochrome P450 3A4 (AID 885); also: nearly all actives have a fitted effect of over 65% in size; also: potency is read from the fitted curve at half-maximal effect
# Summary of the method: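 Activators are scored by enhanced luminescence from CYP3A4 conversion of luciferin-PPXE (25uM, equal to KM) to luciferin, after 60 min at RT with an NADPH-regenerating system.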
# [19] = target: Cytochrome P450 2D6 (Homo sapiens) (UniProt P10635); test: qHTS Assay for Inhibitors and Substrates of Cytochrome P450 2D6 (AID 891); also: nearly all actives have a fitted effect of over 60% in size; also: potency is read from the fitted curve at half-maximal effect
# Sequence of Cytochrome P450 2D6 (Homo sapiens) (P10635 whole entry, looked up): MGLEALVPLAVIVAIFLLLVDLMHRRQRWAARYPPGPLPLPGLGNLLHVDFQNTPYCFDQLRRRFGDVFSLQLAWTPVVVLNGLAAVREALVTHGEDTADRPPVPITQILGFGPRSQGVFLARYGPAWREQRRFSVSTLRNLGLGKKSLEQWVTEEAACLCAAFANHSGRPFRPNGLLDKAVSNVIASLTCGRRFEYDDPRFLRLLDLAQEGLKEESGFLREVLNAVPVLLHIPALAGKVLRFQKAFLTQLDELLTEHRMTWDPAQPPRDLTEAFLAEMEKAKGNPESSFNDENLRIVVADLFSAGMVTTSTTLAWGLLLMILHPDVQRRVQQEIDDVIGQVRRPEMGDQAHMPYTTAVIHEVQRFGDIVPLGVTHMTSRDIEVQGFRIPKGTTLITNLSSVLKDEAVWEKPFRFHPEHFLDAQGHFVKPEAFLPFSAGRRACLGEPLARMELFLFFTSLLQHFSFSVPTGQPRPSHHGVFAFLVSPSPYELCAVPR
# Summary of the method: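 Luminescent read-out of luciferin formed by 5 nM human CYP2D6 demethylating 30 uM Luciferin-ME EGE (Km level) over 60 min at room temperature after NADPH regeneration addition. Data normalized to full inhibition by 1.43 uM quinidine.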
smiles,measurement,setting,value
Cc1c(Nc2ncccc2C(=O)O)cccc1C(F)(F)F,outcome,[1],inactive
same,Potency,[2],inactive
C=C[C@H]1CN2CC[C@@H]1C[C@@H]2[C@@H](O)c1ccnc2ccc(OC)cc12,outcome,[3],inactive
same,outcome,[4],inactive
same,Potency,[5],inactive
CC(C)NCC(O)COc1cccc2ccccc12 (stereo not given),Potency,[6],inactive
same,Potency,[7],inactive
same,outcome,[8],inactive
same,outcome,[9],inactive
same,outcome,[10],inactive
same,Potency,[11],inactive
same,Potency,[12],inactive
same,caspase-3 activation,[13],12.6%
same,caspase-3 activation,[14],0.268%
same,Potency,[15],inactive
same,Potency,[16],inactive
same,Potency,[17],inactive
same,Potency,[2],inactive
O=C(OCc1ccccc1)c1ccccc1,Potency,[2],inactive
O=C(Nc1ccncc1)c1cc([N+](=O)[O-])ccc1Cl,Potency,[2],1260 nM (active)
same,Potency,[18],inactive
O=C(/C=C/c1ccc(O)c(O)c1)OCCc1ccccc1,Potency,[18],inactive
Clc1ccccc1-c1nc(-c2ccncc2)no1,outcome,[1],inactive
same,"activity change, positive = activation",[18],-40.1% [at 11.4 µM]
O=c1[nH]c2ccccc2n1CCCN1CCN(C(c2ccccc2)c2ccccc2)CC1,outcome,[3],inactive
same,Potency,[2],inactive
same,Potency,[18],15800 nM (active)
same,Potency,[19],794 nM (active)
COc1ccc(/C=C/C(=O)Nc2ccccc2C(=O)O)cc1OC,outcome,[3],inactive
same,Potency,[18],inactive
C=C[C@@H]1CN2CC[C@@H]1C[C@H]2[C@H](O)c1ccnc2ccc(OC)cc12,Potency,[4],inactive
Brc1c(Br)c(Br)c2n[nH]nc2c1Br,outcome,[3],inactive
same,Potency,[2],2510 nM (active)
same,Potency,[18],inactive
O=C(O)c1cc(O)c(O)c(O)c1,Potency,[6],inactive
same,Potency,[7],inactive
same,outcome,[8],inactive
same,outcome,[9],inactive
same,outcome,[10],inactive
same,Potency,[11],inactive
same,Potency,[12],inactive
same,caspase-3 activation,[13],-0.904%
same,caspase-3 activation,[14],-9.64%
same,Potency,[15],inactive
same,Potency,[16],inactive
same,Potency,[17],inactive
same,Potency,[2],inactive
C[C@@H](NC(=O)/C(C#N)=C/c1ccc(O)c(O)c1)c1ccccc1,outcome,[3],inactive
same,Potency,[4],inactive
same,Potency,[18],inactive
CCCSc1ccc2nc(NC(=O)OC)[nH]c2c1,outcome,[1],inactive
same,outcome,[4],inactive
same,outcome,[19],inactive
N=C(N)N,Potency,[2],inactive
CC(C(=O)O)c1ccc2c(c1)[nH]c1ccc(Cl)cc12 (stereo not given),Potency,[2],inactive
CCN1/C(=C/C(C)=O)Sc2ccc(OC)cc21,outcome,[3],inactive
same,Potency,[18],inactive
Nc1nc(Cl)nc2c1ncn2[C@@H]1O[C@H](CO)[C@@H](O)[C@H]1O,Potency,[2],inactive
N[C@@H](CC(=O)O)C(=O)O,outcome,[3],inactive
O=C(O)[C@@H]1C[C@@H](C(=O)O)N1,outcome,[3],inactive
same,Potency,[2],inactive
same,Potency,[5],inactive
CC(N)C(=O)OC(C)(C)Cc1ccc(Cl)cc1 (stereo not given),Potency,[18],inactive
COc1cccc(OC)c1OCCNCC1COc2ccccc2O1 (stereo not given),Potency,[2],3160 nM (active)
same,Potency,[18],inactive
